Shown are actives, neighbours in structure and some others; about 7% of the full set was active somewhere.
D3 ag: activates the human D3 dopamine receptor; P35462; D3R DiscoveRx beta-arrestin cells, luminescence, 90 min; max activation, %; 410,000 compounds, 0.58% hits; in the data active = max activation above about 30%; also: 0% is about no effect
Target sequence (P35462 whole entry, looked up): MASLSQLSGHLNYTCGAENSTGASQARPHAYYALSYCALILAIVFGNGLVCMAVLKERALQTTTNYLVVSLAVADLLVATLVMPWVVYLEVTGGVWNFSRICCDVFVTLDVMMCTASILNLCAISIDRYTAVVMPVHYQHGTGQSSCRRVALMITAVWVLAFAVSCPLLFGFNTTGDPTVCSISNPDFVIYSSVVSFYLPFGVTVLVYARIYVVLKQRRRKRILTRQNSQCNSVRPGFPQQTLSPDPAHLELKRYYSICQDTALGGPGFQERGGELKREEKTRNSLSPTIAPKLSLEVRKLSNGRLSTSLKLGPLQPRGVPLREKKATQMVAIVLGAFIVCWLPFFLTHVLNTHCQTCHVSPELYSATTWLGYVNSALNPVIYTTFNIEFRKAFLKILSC
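Cells at 1500/well, incubated overnight, then treated with pinned compounds (dopamine as control) for 90 min at 37 degrees C. DiscoveRx reagent added for 30 - 60 minutes at room temperature; luminescence read.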
S2 tox: reduces viability in counter-screen for ATXN expression inhibitors; S2 cells (HEK-293 line with an ATXN2-luciferase reporter) viability, CellTiter-Fluor protease fluorescence, 24 h; Potency, µM (doses to about 56.7 µM), hits mostly cytotoxic; 400,000 compounds, 0.49% hits; AID 651635; also: potency is read from the fitted curve at half-maximal effect; nearly all actives have a fitted effect of over 40% in size
ATXN2 expr inh: ATXN2 expression inhibition; HEK-293 ATXN2-luciferase reporter, luminescence, 24 h; Potency, µM (titrated, usually from 57 µM), without a hit: at the top dose activity change, negative = inhibition, usual class: inhibitors; 360,000 compounds, 0.72% hits; AID 1745845; also: potency is read from the fitted curve at half-maximal effect; % is scaled to controls: 0 for no effect and ±100 for the full control effect; nearly all actives have a fitted effect of over 55% in size
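qHTS (up to 57 uM final) was run with 24 h compound exposure of reporter cells at 37 °C. Each well was multiplexed: SteadyGlo luminescence measured ATXN2-luciferase expression after a fluorogenic Gly-Phe-AFC viability readout (25 uM final).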
DRD3 antagonist: D3 dopamine receptor (human) antagonism | D3R cells, DiscoveRx beta-arrestin luminescence, antagonist mode; stronger effect = lower value | max response, negative = inhibition, % | 360,000 compounds, 2.5% hits | AID 652054; in the data active = max response below about -50%; inconclusive = no clear call, values can overlap the other calls; also: % is scaled to controls: 0 for no effect and ±100 for the full control effect
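Cells plated overnight at 1500 cells/well, then exposed to library compounds with dopamine controls for 90 minutes at 37 degrees C. DiscoveRx reagent added for 30–60 minutes at room temperature; luminescence read, quantitative HTS format.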
Integrin act MD: activators of alpha7 integrin expression for muscular dystrophy | alpha7betagal myoblasts, beta-gal FDG fluorescence, 48 h | Potency, µM (highest dose often 38.3 µM), for inactives: top-dose activation, most hits filed as activators | 350,000 compounds, 0.064% hits | AID 624291;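 also: potency is read from the fitted curve at half-maximal effect; 100% = response of the positive control SU9516; nearly all actives have a fitted effect of over 60% in size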
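Alpha7betagal+/- myoblasts (passage 13) were plated 16-24 hr, then exposed to compounds (1:260 dilution of DMSO stock) for 48 hours at 37C. After MPER lysis, β-galactosidase reporter activity was read as FDG fluorescence (ex 480/em 540) after 30 minutes.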
IL-1B inflam inh: inhibitors of inflammasome signaling (IL-1 beta secretion); THP-1 LPS/ATP IL-1B secretion, AlphaLISA, 16 h; stronger effect = lower value; activity change, % at 57.5 µM; 360,000 compounds, 4.7% hits; in the data active = activity change below about -50%; inconclusive = mostly about -30% to -49%; also: % is scaled to controls: 0 for no effect and ±100 for the full control effect
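THP-1 cells pretreated 1 hr with compounds (up to 57.5 uM final), then stimulated with LPS (250 ng/mL final) plus ATP (1.25 mM final); secreted IL-1B measured by AlphaLISA after 16 hr, decreased signal indicating inhibition.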
Numbers without * were called inactive; i = inactive; ? = inconclusive; nt = no result given; ! = a repeat was not active. Unless noted, calls follow the shape of the dose curve; as a rule, active = well fitted curve in the direction sought with a large enough effect; inconclusive = small, poorly fitted or top-dose-only effect, or another doubt; inactive = no such curve, though single readings can be large; an effect the other way counts as inactive or inconclusive.

SMILES	D3 ag	S2 tox	ATXN2 expr inh	DRD3 antagonist	Integrin act MD	IL-1B inflam inh
O=C(c1ccco1)N1CCN(C(=O)c2cc(-c3ccc(F)cc3)no2)CC1	-4	i	-12%	-13	21%	0
Cc1cc(C)n(-c2nc(SCCN(C)C)c3c4c(sc3n2)COC(C)(C)C4)n1	-43	?	?	-24	-60%	-60*
CC(CCc1ccccc1)NC(=O)c1ccc(NC(=O)c2ccc(Cl)cc2Cl)cc1 (centres undefined)	4	?	-14%	0	13%	-8
O=C(Nc1ccccc1)c1nn(-c2ccccc2)c(=O)cc1C(F)(F)F	3	i	-24%	-50*	8%	15
CCOc1ccc(/C=C/C2=Cc3c(sc(NC(=O)CSc4n[nH]c(N)n4)c3C#N)C(C)(C)C2)cc1	-9	nt	?	-20	-23%	-93*
CCNC(=O)C/C(C)=N/NC(=O)C12CC3CC(CC(C3)C1)C2	-4	i	-1%	0	6%	-1
NC(Cc1ccc(C(F)(F)F)cc1)c1csc(NC(=O)NCCc2ccccc2)n1 (centres undefined)	-5	?	?	10	nt	-101*
CC1(C)CC(=O)C=C(OC(=O)c2ccc(Cl)cc2)C1	4	i	-3%	0	6%	18
Cc1oc(-c2cc(F)ccc2F)nc1CN1CCCN(C(=O)c2ccco2)CC1	-16	i	-15%	-81*	-4%	-7
C=CCNC(=O)c1onc(CCl)c1C(=O)OC	65*	?	2%	5	7%	110
C[C@@H]1CN([C@H](C)CO)C(=O)c2cccc(NC(=O)Nc3ccc(C(F)(F)F)cc3)c2O[C@H]1CN(C)S(=O)(=O)c1cccs1	3	nt	?	-15	-44%	-55*
O=C(OCc1cc2ccccc2[nH]c1=O)c1ccncc1	-3	i	3%	23	-9%	32
O=C(c1ccccc1)C(c1ccccc1)c1ccccc1	-11	i	7%	0	-27%	11
CCn1cc(CN2Cc3ccccc3OC(c3ccccc3OC)C2)c(C)n1 (centres undefined)	nt	i	nt	nt	nt	nt
CCOC(=O)Cc1nnc(NC(=O)COc2ccc(F)cc2)s1	6	i	8%	4	3%	2
COC(=O)C1=C(C)N(Cc2ccccc2)C(=NCCc2ccccn2)N[C@H]1c1cccc(C(F)(F)F)c1	-23	?	35µM*	-20	-32%	-27
CCc1cccc(CC)c1NC(=S)NCC(c1cccnc1)N(C)C (centres undefined)	-13	i	-17%	-23	14%	2
CCN(CC)c1ccc2c(C)cc(=O)oc2c1	0	nt	17%	-15	nt	2
O=C1CN(C(=O)CC2C(=O)NCCN2Cc2ccccc2C(F)(F)F)CCN1 (centres undefined)	3	i	1%	6	-34%	15
O=C(CSc1ccc2ccccc2c1)NCCc1ccc(O)c(O)c1	69*	nt	1%	12	-4%	-53*
Cc1ccc(N(CC(=O)NCc2cccnc2)S(C)(=O)=O)cc1C	1	i	5%	-10	9%	28
Nc1c(C(=O)Nc2ccccc2)nnn1-c1ccc2c(c1)OCCO2	8	i	-38%	1	9%	-60*
CC(C)(C)SCCNS(=O)(=O)c1ccc(Cl)cc1	0	?	-2%	6	-12%	23
Cc1cccc(NC(=O)c2nc[nH]c2C(=O)N[C@@H](C)C(=O)OC(C)(C)C)c1	-11	?	-31%	-8	-21%	-67*
O=C(CNC(=O)c1ccc(Br)o1)NCc1ccccc1	-10	?	2%	-1	7%	26
SMILES	D3 ag	S2 tox	ATXN2 expr inh	DRD3 antagonist	Integrin act MD	IL-1B inflam inh
O=C1CC(SCc2nc3ccccc3[nH]2)C(=O)N1c1cccc(Cl)c1 (centres undefined)	-1	i	1%	-24	-26%	11
CCOC1=C2CN(S(=O)(=O)c3ccc(C)cc3)C(c3ccccc3)CC2N(S(=O)(=O)c2ccccc2Cl)C(c2ccccc2)C1 (centres undefined)	0	nt	nt	16	nt	-21
Cc1ccc(NC(=O)C2CCN(S(=O)(=O)c3cnc[nH]3)CC2)cc1C	-7	i	-2%	-10	14%	19
Cc1ccccc1NC(=O)/C(=C\c1cccs1)NC(=O)c1ccccc1	-8	i	-3%	-54*	?	-5
CN(Cc1nc2ccc(F)cc2[nH]1)C(=O)C1CCC(=O)N(C2CC2)C1 (centres undefined)	-2	i	2%	-1	23%	13
CCN(CC)S(=O)(=O)c1ccc(C(=O)Nc2ccc(Cc3ccncc3)cc2)cc1	11	i	?	6	-33%	-83*
Cc1ccc2nc(SCC(=O)c3cc(C)n(C)c3C)[nH]c2c1	-5	i	13%	8	17%	-19
CC(C)C(=O)N1C2CCC1CC(O)(c1ccc(F)cc1)C2 (centres undefined)	-8	i	-9%	-67*	9%	8
Cc1cc(C)nc(/N=C(\N)Nc2cccc(OCc3ccccc3)c2)n1	0	?	nt	18	-62%	-68*
CC(C)NC(=O)c1ccc(CN2CCC(Cc3ccccc3)CC2)cc1	-24	i	-1%	-80*	-31%	-16
CN(C)Cc1csc(NC(=O)Nc2ccccc2Oc2ccccc2)n1	0	nt	?	-8	nt	-104*
COc1cccc(C(=O)N2CCC(n3nccc3NC(=O)C(OC)c3ccccc3)CC2)c1 (centres undefined)	-19	i	4%	?	?	0
O=C(c1cccc2ccccc12)N1CCC(N2CCN(c3ccccc3)CC2)CC1	75*	i	-9%	-58*	-7%	-8
CCC(=O)c1ccc(OCC(O)Cn2nc(C)c(Br)c2C)cc1 (centres undefined)	-2	i	4%	-7	-2%	9
Cc1ccc(CN2CCN(c3cccc4[nH]ccc34)CC2)cc1	30	i	3%	-82*	20%	27
Cc1ccc(C(=O)/C=C/c2cn(CC(O)CN3CCc4ccccc43)c3ccccc23)cc1 (centres undefined)	4	?	-4%	nt	nt	nt
O=C(CCN1C(=O)/C(=C\c2ccccc2Cl)SC1=S)Nc1cccnc1	3	?	2%	5	-15%	-52*
Cc1ccc(SCC(=O)Nc2nnc(-c3ccco3)o2)cc1	4	i	-37%	7	13%	13
CCCCC1=CC2=CC(=O)C(C)(OC(=O)CC)C(=O)C2=CN1c1cccc(C#N)c1 (centres undefined)	32*	i	2%	-13	27%	63
CCc1ccc(NC(=O)CN2CCc3ccccc3C2)cc1	-2	i	39%	-65*	1%	-5
Clc1cccc(CNc2ccn3nc(-c4ccccc4Cl)cc3n2)c1	-9	?	0%	0	nt	-73*
Cc1ccsc1C1Nc2ccc3ncccc3c2C2=C1C(=O)CC(C)(C)C2 (centres undefined)	-16	?	-20%	?	11%	4
Cc1nn(-c2ccccc2)c(C)c1/C=N/n1c(-c2ccc(Cl)cc2)n[nH]c1=S	-1	i	-27%	-24	-21%	22
